# Paper PMC4336329 (PLoS ONE, 2015)
# The campaign covered roughly 310,000 compounds. About 14,000 (4.5%) showed an effect of 50% or more. Effects have a minus sign here. For the sample, strong results were picked, then their nearest neighbours and some compounds at random.
# Biological target: human ether-à-go-go-related gene (hERG) potassium channel (human, UniProt Q12809)
# Assay: primary screen, population patch clamp on CHO cells stably expressing hERG; higher = less effect of the substance
# 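Further: peak tail current of the secondary pulse compared with the same well before compound.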
# human ether-à-go-go-related gene (hERG) potassium channel, sequence (Q12809 whole entry, looked up): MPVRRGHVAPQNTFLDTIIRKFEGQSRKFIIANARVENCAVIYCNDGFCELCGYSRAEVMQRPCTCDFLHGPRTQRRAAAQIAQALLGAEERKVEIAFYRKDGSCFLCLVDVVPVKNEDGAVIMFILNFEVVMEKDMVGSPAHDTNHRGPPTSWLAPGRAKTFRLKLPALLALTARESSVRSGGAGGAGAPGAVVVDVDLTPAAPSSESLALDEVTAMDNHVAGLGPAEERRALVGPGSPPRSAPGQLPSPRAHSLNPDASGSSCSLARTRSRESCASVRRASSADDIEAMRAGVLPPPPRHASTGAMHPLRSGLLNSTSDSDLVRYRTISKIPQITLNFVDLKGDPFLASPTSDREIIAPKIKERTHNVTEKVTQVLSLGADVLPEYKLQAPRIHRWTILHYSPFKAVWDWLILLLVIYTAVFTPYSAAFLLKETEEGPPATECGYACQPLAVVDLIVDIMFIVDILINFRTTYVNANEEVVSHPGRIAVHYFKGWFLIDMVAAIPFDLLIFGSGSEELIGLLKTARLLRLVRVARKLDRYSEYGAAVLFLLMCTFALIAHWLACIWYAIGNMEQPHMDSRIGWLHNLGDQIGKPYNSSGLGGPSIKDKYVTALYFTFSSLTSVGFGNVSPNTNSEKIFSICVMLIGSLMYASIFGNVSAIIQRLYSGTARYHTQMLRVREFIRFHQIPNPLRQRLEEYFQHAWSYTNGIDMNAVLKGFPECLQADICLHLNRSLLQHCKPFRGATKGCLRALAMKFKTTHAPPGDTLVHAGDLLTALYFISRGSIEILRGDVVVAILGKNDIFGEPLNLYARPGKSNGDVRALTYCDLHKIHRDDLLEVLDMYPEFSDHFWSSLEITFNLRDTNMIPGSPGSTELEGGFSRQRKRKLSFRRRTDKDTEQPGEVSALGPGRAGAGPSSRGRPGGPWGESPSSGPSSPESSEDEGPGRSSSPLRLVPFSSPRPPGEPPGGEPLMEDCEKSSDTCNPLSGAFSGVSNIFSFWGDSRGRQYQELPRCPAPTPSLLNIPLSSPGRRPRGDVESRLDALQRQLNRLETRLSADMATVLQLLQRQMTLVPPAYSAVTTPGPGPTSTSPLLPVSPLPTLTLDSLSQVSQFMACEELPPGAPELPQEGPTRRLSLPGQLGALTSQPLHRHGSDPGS
row,Structure (SMILES),"hERG current change (%, negative = inhibition) at 10uM"
1,CCCCN(CCCNC(=O)c1ccc2nc(N3CCOCC3)sc2c1)Cc1ccccc1,-62%
2,Cc1cccc(NC(=O)c2cc3c([nH]c4ccccc43)c(C)n2)c1C,11.6%
3,Cc1ccc(Nc2nc(NCCCN3CCOCC3)nc(N)c2[N+](=O)[O-])cc1,-66.1%
4,N#Cc1c(NC(=O)CSc2nc(-c3ccco3)cc(C(F)(F)F)n2)sc2c1CCCC2,12.3%
5,CCOC(=O)N1CCN(C(=O)C2CC(=O)N(c3ccc(C)cc3)C2)CC1 (centres unmarked),-47.9%
6,COc1ccc(C(CCNCc2ccccc2F)c2ccc(F)cc2)cc1 (centres unmarked),-75.5%
7,CS(=O)(=O)N1CCC(C(=O)Nc2cccc(Cl)c2)CC1,2.18%
8,O=C(COC(=O)c1cccs1)Nc1cc(S(=O)(=O)N2CCOCC2)ccc1Cl,-35.5%
9,OCCNc1c2ccccc2nc2ccccc12,-31%
10,CCOC(=O)c1c(Nc2ccccc2N)cc(C)nc1C,-13.9%
11,CC(=O)N1CCCc2cc(S(=O)(=O)N(CC(C)C)CC(C)C)ccc21,-50.4%
12,O=C(c1ccco1)N1CCN(Cc2cn[nH]c2-c2cccc3ccccc23)CC1,-29.1%
13,Cc1cc(C)nc(N/C(=N\S(=O)(=O)Cc2ccccc2)Nc2cccc(Cl)c2C)n1,-3.72%
14,O=C(NCCCCCCNC(=O)OCCO)OCCO,28.4%
15,CCOc1nc(NCCN2CCOCC2)nc(Nc2ccc(C)cc2)n1,-65.3%
16,CC1CCN(Cc2c(O)ccc3c(=O)c(-c4nc5ccccc5s4)c(N)oc23)CC1,-48.5%
17,O=C(COc1ncnc2cc([N+](=O)[O-])ccc12)NC(=O)NC1CCCCC1,-56.5%
18,O=C(CCn1c(=O)oc2ccccc21)NCCCN1CCOCC1,16.9%
19,NC(=S)N/N=C1\CCOc2ccc(F)cc21,-76.9%
20,CCOc1ccc(C(=O)N2CCN(c3ccccc3)CC2)cc1,-36.3%
21,CC1CCC(C(C)C)C(OC(=O)CSc2nnc(N)s2)C1 (centres unmarked),3.01%
22,Cc1nc2ccc(NC(=O)c3cc(Cl)ccn3)cc2s1,17.4%

row,Structure (SMILES),"hERG current change (%, negative = inhibition) at 10uM"
1,O=C(Nc1ccc2ccccc2c1)c1ccccc1O,24.6%
2,O=C(CCNC(=O)c1ccc([N+](=O)[O-])cc1)Nc1ccc(Cl)c(S(=O)(=O)N2CCOCC2)c1,-66.2%
3,COc1ccccc1C(=O)Nc1cccc(NC(=O)c2ccccc2OC)n1,8.14%
4,CC(C)Oc1ccc(CNC(=O)C2CCCN(S(=O)(=O)N3CCOCC3)C2)cc1 (centres unmarked),-20.8%
5,c1ccc(C2=Nn3c(nnc3-c3cc(-c4ccccc4)n[nH]3)SC2)cc1,6.46%
6,Nc1nc(CN2CCc3ccccc3C2)nc(Nc2ccccc2)n1,-51%
7,COC(=O)C1=C(c2ccc(OC)c(OC)c2)C[C@@H]2CC[C@H]1N2C(=O)NCCO,15.5%
8,O=c1cc(-c2ccccc2)nc(N2CCCCC2)[nH]1,-13.7%
9,CCCCCCc1cc2cc(C(=O)OCC)c(=O)oc2cc1O,23.3%
10,Cc1nnc(NC(=O)c2ccccc2Br)s1,-1.65%
11,CCOCCCNC(=O)c1ccc(CS(=O)(=O)c2cccc(C(F)(F)F)c2)o1,6.78%
12,CN(C(=O)COC(=O)CSc1ccc(C(N)=O)cc1[N+](=O)[O-])C1CCS(=O)(=O)C1 (centres unmarked),-11.4%
13,CN(C)CCN1C(=O)C(O)=C(C(=O)c2ccco2)C1c1ccccc1F (centres unmarked),11.9%
14,O=S1(=O)CC2SC(=S)N(c3ccccc3)C2C1 (centres unmarked),7.98%
15,N=c1ccccn1CC(O)COc1ccccc1 (centres unmarked),-3.09%
16,CN(C[C@H](Cc1ccccc1)N(C[C@H](Cc1ccccc1)N(CC1(c2ccccc2)CC1)N=O)N=O)N=O.[Na+],12.8%
17,COc1cc(CC(=O)O)ccc1OCc1ccccc1,4.35%
18,O=C(CSc1ncn[nH]1)Nc1ccc(Br)cc1F,-5.57%
19,Clc1ccc(-c2nnc(SCc3cn4ccsc4n3)n2CC2CCCO2)cc1 (centres unmarked),-29.2%
20,CC1CN(C(=O)CCC(=O)NC2CCN(Cc3ccccc3)CC2)c2ccccc2O1 (centres unmarked),-26.7%
21,CC(C)N(Cc1nc(-c2ccc(Cl)cc2)no1)Cc1nccn1C,-50.4%
22,O=C1/C(=C/c2ccccc2Cl)SC(=S)N1CCCC(=O)N(CCO)c1ccccc1,-12.8%
